Common to all, as to test: NCI-60 one-dose screen, 48 h (100 = growth as untreated, 0 = no growth, -100 = all killed)
Holding throughout (details): 10 µM unless noted

Experiment [1] has as its system T-47D breast.
Experiment [2] deals with BT-549 breast.
The subject of experiment [3] is MDA-MB-435 melanoma.
Experiment [4] deals with SW-620 colon.
For experiment [5], the system named is MCF7 breast.
In experiment [6] the test system is HCT-116 colon.
Experiment [7] has as its system HCC-2998 colon.
Experiment [8] relates to KM12 colon.

This is part of a sample that, as a whole, favours compounds with a hit. Of some 83,000 tested, about 20% had one in any assay.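 Percent growth is the endpoint: 0 to 100 indicates growth inhibition (40 means 60% inhibition), 0 means no net growth, and negative values indicate cell death.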 A number with no mark means an inactive call. The source made the active and inactive calls. How the source made its calls: active means growth percent below 10; inactive means the rest.

Consider `CCN(CC)C(=O)CC1=C(C)/C(=C/c2[nH]c(-c3ccc[nH]3)cc2OC)N=C1C`, for which the growth in experiment [1] was 33.4%; in experiment [2], 21.4%; in experiment [3] it was 17.2%; in experiment [4] it was 15.2%; in experiment [5], 19.3%; in experiment [6] it was 1.94% (active). For the same compound, the growth in experiment [7] is 30.4%; in experiment [8], 13.9%.
As to `CC1(/C=C/c2ccc(-c3ccccc3)cc2)CCn2cnc3ncnc(c32)N1O` (stereo not drawn), the growth in experiment [1] was 37.8%; in experiment [2], 17%; in experiment [3], 28.4%; in experiment [4] it was 28.2%; in experiment [5] it was 8.15% (active); in experiment [6] it was 20.2%. Moreover, the growth in experiment [7] is 32.3%; in experiment [8] it was 26%.
Consider `COC12C=C/C(=C(/C(=O)OCc3csc(SC)n3)C(=O)CCCCCCCCC3(OC)C=C/C(=C(/C(=O)OCc4cnc(SC)s4)C(=O)CCCCCCCC1)O3)O2` (stereo not drawn), for which the growth is 41.9% in experiment [1]; 31.7% in experiment [2]; 10% in experiment [3]; 27.6% in experiment [4]; 23.3% in experiment [5]; 7.05% (active) in experiment [6]. Besides, the growth in experiment [7] was -62.4% (active); in experiment [8], 18.1%.
For the compound `CC(O)CNC(Cc1ccccc1)c1ccc2c(c1)OCO2` (stereo not drawn), the growth in experiment [1] was 47.2%; in experiment [2], 57.9%; in experiment [3], 99.6%; in experiment [4], 92.8%; in experiment [5], 91.5%; in experiment [6], 62.1%. Further, the figures for the growth in experiment [7] and in experiment [8] were 104% and 99.3%, respectively.
Take `O=c1c2ccccc2n(C[C@H]2CO2)c2ccccc12`: the growth in experiment [1] was 12.6%; in experiment [2], -4.38% (active); in experiment [3] it was -61.5% (active); in experiment [4] it was 0.352% (active); in experiment [5], -4.75% (active); in experiment [6], 2.21% (active). For the same compound, the results for the growth in experiment [7] and in experiment [8] were -70% (active) and -16.4% (active), respectively.
Regarding `O=c1oc2c(cc1-c1ccccc1)c(=O)[nH]c1ccccc12`, the growth in experiment [1] is 95.4%; in experiment [2] it was 97.5%; in experiment [3], 97.7%; in experiment [4], 105%; in experiment [5], 87.3%; in experiment [6], 97.1%. The growth in experiment [7] was 105%; in experiment [8], 101%.
Consider `C/C(Cc1ccc(Cl)cc1)=C(\c1ccc(OCCN2CCCCCC2)cc1)c1ccc(OC(=O)c2ccccc2)cc1`, for which the growth in experiment [1] was 46.3%; in experiment [2] it was 56.2%; in experiment [3], 47.6%; in experiment [4], 37.3%; in experiment [5], 9.46% (active); in experiment [6], -64.8% (active). Also, the growth is 23.8% in experiment [7] and 32% in experiment [8].
Turning to `COC1/C=C/OC2(C)Oc3c(C)c(O)c4c(O)c(c(/C=N/N(c5ccccc5)c5ccccc5)c(O)c4c3C2=O)NC(=O)C(C)=C/C=C/C(C)C(O)C(C)C(O)C(C)C(OC(C)=O)C1C` (stereo not drawn), the growth in experiment [1] was -3.9% (active); in experiment [2], 88.9%; in experiment [3], 67.9%; in experiment [4], 4.75% (active); in experiment [5], 32.8%; in experiment [6], 38.7%. Further, the growth in experiment [7] is 71.1%; in experiment [8], 55.6%.
For the compound `CN(C)CCn1c(=O)c2ccccc2n2nc3ccccc3c12`, the growth in experiment [1] was 99.8%; in experiment [2] it was 103%; in experiment [3] it was 100%; in experiment [4] it was 64.2%; in experiment [5], 72.6%; in experiment [6] it was 71.1%. Also, the values for the growth in experiment [7] and in experiment [8] were 99.8% and 95%, respectively.
For `CN(C)/C(N)=N/N=C(\c1ccccc1)c1ccccn1`, the growth in experiment [1] was 110%; in experiment [2] it was 99.8%; in experiment [3] it was 113%; in experiment [4] it was 104%; in experiment [5] it was 105%; in experiment [6] it was 89.5%. The growth in experiment [7] was 94.3%; in experiment [8], 99.1%.
With `COc1ccc(-c2nc3c(c(-c4ccc(Cl)cc4)nn3-c3ccccc3)c(-c3ccccc3)c2C#N)cc1`, the growth was 94.3% in experiment [1]; 106% in experiment [2]; 105% in experiment [3]; 104% in experiment [4]; 96% in experiment [5]; 101% in experiment [6]. Moreover, the figures for the growth in experiment [7] and in experiment [8] were 115% and 98.5%, respectively.
For `Cc1ccc(C)c2c1sc1nc(N3CCOCC3)c(C#N)c(=O)n12`, the growth was 73.4% in experiment [1]; 90.9% in experiment [2]; 118% in experiment [3]; 105% in experiment [4]; 51.5% in experiment [5]; 88.6% in experiment [6]. Moreover, the growth in experiment [7] was 109%; in experiment [8], 63.1%.
As for `N#Cc1c(-c2ccccc2)nc2c(c(-c3ccc(Cl)cc3)nn2-c2ccccc2)c1-c1ccc([N+](=O)[O-])cc1`, the growth was 90.2% in experiment [1]; 111% in experiment [2]; 103% in experiment [3]; 96.1% in experiment [4]; 91.7% in experiment [5]; 88.9% in experiment [6]. In addition, the growth was 120% in experiment [7] and 102% in experiment [8].
With `Cc1ccc(C2CC(c3cccc(Nc4ccncc4)c3)=Nc3c(N)nc(N)nc3N2)cc1` (stereo not drawn), the growth in experiment [1] is 89%; in experiment [2], 114%; in experiment [3], 21.7%; in experiment [4], 30.4%; in experiment [5] it was 37.7%; in experiment [6] it was 22.3%. The growth in experiment [7] is 62.4%; in experiment [8], 51.7%.
`C/C=C1/CN(CCCCC)CC[C@H]1C(=O)c1cc2ccccc2[nH]1`: the growth in experiment [1] was 82.6%; in experiment [2], 97.4%; in experiment [3] it was 97.8%; in experiment [4], 87%; in experiment [5] it was 89.3%; in experiment [6], 66.5%. For the same compound, the growth in experiment [7] was 101%; in experiment [8], 109%.
Regarding `COC(=O)[C@]1(C)CCC[C@]2(C)[C@H]3C[C@@H]4[C@H]5[C@@H]6CC/C(=N\OCC/C(N)=N/O)[C@H]5[C@@]3(CC[C@H]21)CC4(C(C)C)O6`, the growth is 50% in experiment [1]; 74.9% in experiment [2]; 82.9% in experiment [3]; 64.3% in experiment [4]; 55.9% in experiment [5]; 52.6% in experiment [6]. The growth in experiment [7] was 90.4%; in experiment [8], 76%.
